Screen size: about 340,000 compounds; about 4,500 (1.3%) were called active. Roughly 5% stayed inconclusive and do not appear here. This is one part of a sample in which actives are shown more often than they occur. A number with no mark means an inactive call. Calls come from the whole dose curve; as a rule, active = well fitted inhibition curve with a large enough effect; inconclusive = small, poorly fitted or top-dose-only effect, or another doubt; inactive = no such curve, though single readings can be large or run the other way.
molecular target: DNA polymerase beta (Homo sapiens) (UniProt P06746); assay: qHTS Assay for Inhibitors of DNA Polymerase Beta; conditions: Pol beta primer extension/strand displacement, fluorescence kinetic; series mostly up to 114 µM; activity change, negative = inhibition: at the top concentration
Text: The base excision repair system in human cells is a target for therapeutic modulation of the response to irradiation treatment and DNA-damaging drugs. A key enzyme in this system is the bi-functional DNA polymerase known as DNA polymerase Beta (Pol Beta). The following is a homogeneous kinetic assay to study the primer extension and strand-displacement reaction catalyzed by pol beta.
A stepwise description of the 1536-well assay is shown in next Table. Three microliters of reagents (buffer in column 3 and 4 as negative control and 10 nM Pol beta in columns 1, 2, and 5-48) was dispensed into 1,536-well black solid-bottomed plate. Compounds (23 nL) were transferred via Kalypsys pin tool equipped with 1536-pin array (10 nL slotted pins, V&P Scientific, San Diego, CA). The plates were incubated for 15 min at room temperature, and 1 uL substrate (50 nM final concentration) were added to start the reaction and immediately read at 0 min read on Viewlux reader. The plate were further incubated for 10 min at room temperature, and then read on Viewlux again. Throughout the screen, reagent bottle and all liquid lines were chilled and made light-tight to minimize reagent degradation. All screening operations were performed on a fully integrated robotic system (Kalypsys, San Diego, CA) containing one RX-130 and two RX-90 anthropomorphic robotic arms (Staubli, Duncan, SC). Library plates were screened starting from the lowest and proceeding to the highest concentration, and a double-dipping step of the highest concentration was required to access higher concentrations of compounds. Vehicle-only plates, with DMSO being pin-transferred to the entire column 5-48 compound area, were inserted uniformly at the beginning and the end of each library in order to monitor for and record any shifts in the background, which can be affected by reagent dispensers or loss in enzyme activity overtime. Screening data were corrected, normalized, and concentration-effect relationships were derived by using publicly-available curve fitting algorithms developed in-house (http://ncgc.nih.gov/pub/openhts). A four parameter Hill equation was fitted to the concentration-response data by minimizing the residual error between the modeled and observed responses.
% is set by controls: 0 for no effect and ±100 for the full control effect; potency is the fitted concentration of half-maximal effect.

SMILES	activity change, negative = inhibition [%]	Potency
CCOc1ccc(-n2c(O)c(/C=N/Nc3nc(C)cc(C)n3)c3ccccc3c2=O)cc1	-19.5	–
CCOc1ccc(Nc2nc(Cc3nnc(SCC(=O)NC4CCCC4)n3C)cs2)cc1	19.3	–
O=C1CSC(=S)N1/N=C/c1ccc(O)c([N+](=O)[O-])c1	–	17.8 µM (active)
S=c1[nH]nc(-c2cc(-c3ccsc3)n[nH]2)n1-c1ccccc1	38.9	–
Cc1cccc(Cn2c(CN3CCC(C(=O)NCc4ccccc4Cl)CC3)cc3ccccc32)c1	-1.55	–
Clc1ccccc1CSc1nncn2c1cc1occc12	3.29	–
Cc1ccc(-c2csc(NC(=O)Cn3[nH]c(=O)c4ccccc4c3=O)n2)cc1	-17.4	–
COC(=O)c1ccccc1NC(=O)C1CCN(C(=O)N2CCOc3ccccc32)CC1	–	89.1 µM (active)
Cc1ccccc1NC(=O)CN1C(=O)C(C)(C)c2ccccc21	-11	–
CCCCOc1ccc(CN2C(=O)C(=O)c3cc(Br)cc(C)c32)cc1OC	-0.577	–
Cc1nc2ccc(C(=O)N/N=C/c3ccc(O)cc3)cc2[nH]1	–	17.8 µM (active)
O=c1nc(N/N=C/c2ccco2)cn[nH]1	–	11.2 µM (active)
Cc1ccccc1OCCSc1nc2ccc(NC(=O)c3ccco3)cc2s1	0.968	–
COc1ccc(-c2cc(=O)c3c(O)cc(O[C@@H]4O[C@H](CO[C@@H]5O[C@@H](C)[C@H](O)[C@@H](O)[C@H]5O)[C@@H](O)[C@H](O)[C@H]4O)cc3o2)cc1O	–	25.1 µM (active)
COc1ccc(Cc2nnc(NC(=O)Cc3cccs3)s2)cc1	–	2 µM (active)
CC(=O)c1ccc(N2CCN(C3C(=O)c4ccccc4N3C(C)=O)CC2)cc1 (centres undefined)	50.8	–
CNc1ccc(-c2nc(-c3ccco3)no2)cc1[N+](=O)[O-]	10.7	–
Cc1ccccc1Nc1nnc(SCC(=O)c2cc3ccccc3o2)s1	-1.02	–
c1ccc(-c2ccc(OCCN3CCOCC3)cc2)cc1	10.7	–
Cc1ccc(Nc2c(-c3ccc(Cl)cc3)nc3sccn23)c(C)c1	3.67	–

SMILES	activity change, negative = inhibition [%]	Potency
NNC(=O)C1CCCn2c1nc1sc3c(c1c2=O)CCCC3 (centres undefined)	2.75	–
Cc1csc2nc(COC(=O)c3ccccc3NC(=O)c3ccccc3Cl)cc(=O)n12	-1.41	–
Cc1ccccc1CNC(=O)c1cccc(NC(=O)c2nsc3ccccc23)c1	5.88	–
CCc1ccc2nc3sc(C(=O)Nc4nnc(CC)s4)c(N)c3cc2c1	–	25.1 µM (active)
Cc1cc2c(cc3c(SCc4cccc(Cl)c4)nnc(C)n32)o1	2.13	–
CCOC(=O)c1c(C)[nH]c(CCC(=O)NCCCN2CCN(c3cccc(Cl)c3)CC2)c1C	-26.9	–
CCS(=O)(=O)c1cc([N+](=O)[O-])c(Sc2ccccc2N)s1	18	–
O=C1NN(c2ccccc2)C(=O)/C1=C/c1ccc(-c2cccc(C(=O)O)c2)o1	–	35.5 µM (active)
CCOc1ccc(-n2c(O)c(/C=N/Nc3nnc(C)c(=O)[nH]3)c3ccccc3c2=O)cc1	–	56.2 µM (active)
O=c1c2ccccc2oc2nc(C3CCCCC3)n(Cc3ccco3)c(=O)c12	-1.37	–
Cn1c(=O)c2c(-c3ccccc3Br)n(Cc3ccccc3)cc2n(C)c1=O	0.692	–
COc1ccccc1OCC(=O)Nc1nnc2n1CCS2	-20.4	–
CC(=C/c1ccccc1)/C=N/NC(=O)c1cc(C)oc1C	21.3	–
O=C(c1cc2cc(Br)cc(Br)c2oc1=O)N1CCOCC1	7.01	–
CCOc1cc(CNC(=O)c2sc3ncnc(N(C)C4CCCCC4)c3c2C)ccc1OC	-1.77	–
Cc1nonc1C(=O)N/N=C/c1ccc(O)cc1	-11.3	–
COc1ccccc1N1CC(C(=O)Nc2nnc(SCC(=O)NCC3CCCO3)s2)CC1=O (centres undefined)	-12.3	–
CCc1ccc(NC(=O)Cn2nnc(C(=O)NCc3ccc4c(c3)OCO4)c2N)cc1	21.7	–
COc1cc(OC)cc(C(=O)Nc2cc3nn(-c4ccccc4)nc3cc2Cl)c1	4.33	–
CCOc1ccc2[nH]c(=O)c(CN(CCCO)S(=O)(=O)c3ccc(F)cc3)cc2c1	8.93	–

SMILES	activity change, negative = inhibition [%]	Potency
COc1ccc(-n2c(SCC(=O)Nc3ccc(Cl)c(C)c3)nc3n[nH]c(C)c3c2=N)cc1	-7.34	–
Cc1ccc(-c2nn(-c3ccccc3)cc2/C=C2\SC(=S)N(CCCCCC(=O)O)C2=O)o1	–	50.1 µM (active)
CC(=O)N1CCc2cc(Br)cc(S(=O)(=O)CCC(=O)NCCc3ccc(Cl)cc3)c21	40.7	–
CCOC(=O)c1ccc(NC(=O)c2csc3c2CCCCC3)cc1	6.91	–
O=C(CSc1nccn1-c1ccc(F)cc1)Nc1cccc2ccccc12	18.6	–
NC(=O)CCN1CCN(S(=O)(=O)/C=C/c2ccccc2)CC1	17.7	–
Cc1nn(Cc2ccccc2)c(C)c1C(=O)NCCN1C(=O)S/C(=C\c2ccc(F)cc2)C1=O	5.67	–
Clc1cccc(-c2nc3nc4ccccc4nc3n2Cc2ccco2)c1	-2.15	–
O=C(COc1ccc(Cl)cc1)Nc1ccccc1CO	11.2	–
COc1ccc(-c2cc(C(=O)NCc3cc(OC)c(OC)c(OC)c3)[nH]n2)cc1	26.1	–
O=C(COc1ccccc1Cl)Nc1ccc2nc(SCC(=O)N3CCCC3)sc2c1	2.65	–
CCOC(=O)c1ccc(N2C(=O)c3n[nH]c(C)c3C2c2ccc(O)c(OC)c2)cc1 (centres undefined)	6.08	–
Cc1c(CCC(=O)O)c(=O)oc2cc(OCc3ccc(Br)cc3)ccc12	15.4	–
Cc1nnc(SCC(=O)NC2CCCC2)s1	2.1	–
CCOc1nc(NCCN2CCOCC2)nc(Nc2ccc(C)cc2)n1	32	–
Cc1cc(/C=C2\SC(=Nc3ccc(N4CCOCC4)cc3)N(C)C2=O)c(C)n1-c1cccnc1	-4.4	–
O=C(c1ccc(O)cc1)c1ccc(C(=O)O)c(C(=O)O)c1	–	35.5 µM (active)
CCC(c1nnnn1C1CCCC1)N1CCN(C(=O)c2ccco2)CC1 (centres undefined)	–	44.7 µM (active)
COc1ccc(N2CCN(C3=NS(=O)(=O)C(c4cccc(Br)c4)=C3C)CC2)cc1	-13.7	–

Source: PubChem BioAssay AID485314 (National Center for Advancing Translational Sciences (NCATS), 2010)
